Bioassay records as filed in PubChem BioAssay.
Hits are enriched below; roughly 2.4% of the tested compounds scored in any of these assays.
MEKK2 mut-MEK5: signal of MEK5 binding to mutant human MEKK2 PB1 domain; percent response, % at 10 µM; actives 0.35% (n = 290,000); AID 1530; bead flow cytometry, Alexa488-MEK5 binding to MEKK2 mutant; in the data active = percent response above about 24%, passing the limit was not always enough
MEKK2wt PB1 HTS: raises or lowers MEK5 binding to wildtype human MEKK2 PB1 domain; bead flow cytometry, Alexa488-MEK5 binding to MEKK2 WT; actives lie on both sides; binding response (% of control), % at 10 µM; actives 1.1% (n = 290,000); AID 1531; Q9Y2U5; in the data active = binding response below about 67% or above about 130%
Arbovirus anti: antivirals against arbovirus infection. arbovirus infection cell-based antiviral screen. AID 1251. inhibition, % at 10 µM. actives 0.37% (n = 200,000); in the data active = inhibition above about 30%
MEKK3 PB1 HTS: modulators (inhibitors or enhancers) of MEK5 binding to human MEKK3 PB1 domain. binding response (% of control), % at 10 µM. Q99759. actives 1.4% (n = 290,000). bead-based flow cytometry, Alexa488-MEK5 binding to MEKK3; actives lie on both sides; 0 = blocked by unlabeled MEK5, 100 = vehicle;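 active = binding response more than 3 SD above or below the average of its plate-row segment, actives on both sides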;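 note: Alexa488 bead fluorescence after subtracting the streptavidin-only scavenger bead signal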
Target sequence (Q99759 whole entry, looked up, the tested form may be a part): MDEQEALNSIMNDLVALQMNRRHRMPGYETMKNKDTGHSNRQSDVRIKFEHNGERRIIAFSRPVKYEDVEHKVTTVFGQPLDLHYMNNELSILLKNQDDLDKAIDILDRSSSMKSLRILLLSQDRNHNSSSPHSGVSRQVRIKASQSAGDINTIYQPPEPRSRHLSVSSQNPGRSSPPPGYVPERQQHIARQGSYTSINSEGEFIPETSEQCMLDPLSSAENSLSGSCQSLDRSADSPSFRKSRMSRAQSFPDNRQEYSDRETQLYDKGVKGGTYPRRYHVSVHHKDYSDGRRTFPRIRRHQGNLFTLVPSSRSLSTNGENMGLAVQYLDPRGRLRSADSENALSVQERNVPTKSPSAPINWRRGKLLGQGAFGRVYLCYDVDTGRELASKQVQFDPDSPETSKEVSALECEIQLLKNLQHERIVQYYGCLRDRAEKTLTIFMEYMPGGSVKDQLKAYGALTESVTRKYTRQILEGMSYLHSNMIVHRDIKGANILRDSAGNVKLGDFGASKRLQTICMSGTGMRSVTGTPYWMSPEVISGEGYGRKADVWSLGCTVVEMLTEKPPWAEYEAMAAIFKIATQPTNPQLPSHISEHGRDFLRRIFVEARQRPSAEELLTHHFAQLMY
Pf gamet viab: kills late stage P. falciparum gametocytes | P. falciparum stage V gametocytes, ATP luminescence, 24 h | inhibition, % at 10.9 µM | actives 0.065% (n = 150,000) | AID 743093;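 active = inhibition above the mean plus 3 SD of compounds within the control limits, set per campaign, cut at about 38% in these data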;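 note: 0% = DMSO wells and 100% = medium only without gametocytes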
Starred values were filed as active, the others as inactive; nt = no result given; [ ] = remark or other dose.

SMILES	MEKK2 mut-MEK5	MEKK2wt PB1 HTS	Arbovirus anti	MEKK3 PB1 HTS	Pf gamet viab
Cc1cccc2c1nc(-c1ccccc1)n1nnnc21	6	99	55*	103	-22
Cc1ccccc1Cc1c(C)nc2nc(SCC(=O)NCCCN3CCCC3)nn2c1C	19	136*	nt	105	nt
CCCN(CCC)c1ccc(/C=C/c2ccc3cc(OCC)ccc3n2)cc1	51*	nt	nt	86	nt
O=C(Cc1cccs1)N1CCN(S(=O)(=O)c2ccc(Br)cc2)CC1	-8	98	-1	100	-9
Cn1c(=O)c(/C=C/c2ccccc2)nc2ccccc21	-2	86	1	122	nt
Cc1ccc(Cc2c(C)nc3nc(SCC(=O)NCCCN4CCCC4)nn3c2C)cc1	21	147*	nt	109	nt
CC(=O)C1=C(C)NC(=S)NC1c1cc([N+](=O)[O-])ccc1O (centres undefined)	15	95	nt	97	-4
c1ccc(C2(Cn3ccc4ccccc43)OCCO2)cc1	3	12*	1	95	17
O=C(O)c1cccc(-c2ccc(/C=c3/sc4nc5ccccc5n4c3=O)o2)c1	-2	92	nt	102	-42
CC(=O)NCCC(=O)N(Cc1ccccc1)c1nc2c(C)cccc2s1	11	106	nt	104	nt
CN(CCNC(=O)c1ccc(CS(=O)(=O)c2c(Cl)cccc2Cl)o1)CCc1ccccc1	7	131	nt	103	nt
CN1CCN(c2nc(-c3ccccc3)c3cc(Cl)ccc3n2)CC1	6	131	-11	102	nt
O=C(CSc1nccc(=O)[nH]1)N1N=C2/C(=C/c3ccco3)CCCC2C1c1ccco1 (centres undefined)	-9	89	49*	87	-5
O=C(c1ccc(F)cc1)N(Cc1cccs1)C1CCS(=O)(=O)C1 (centres undefined)	-18	0.0*[inhibitor]	nt	2.0*[inhibitor]	nt
CC(C)c1cc(C(F)(F)F)n2nc(C(=O)Nc3ccc4c(c3)OCO4)cc2n1	0	101	31*	101	nt
CC1Cc2ccccc2N1C1=NS(=O)(=O)c2ccccc21 (centres undefined)	-3	97	5	100	-17
Cc1cc2c(cc1S(=O)(=O)N(C)Cc1ccccc1)n(C)c(=O)c(=O)n2C	1	100	nt	98	nt
CCCC(=O)Nc1ccc(C(=O)n2ccc(C)n2)cc1	-9	91	-4	105	11
O=C(Nc1nc2ccccc2s1)c1cc(-c2ccccc2)nn1-c1ccccc1	0	106	49*	100	-18
CCOc1ccc(CCNC(=O)c2ccc(=O)[nH]c2)cc1OCC	-4	90	nt	96	nt
Cc1[nH]c2ccccc2c1/C=N/Nc1ccc([N+](=O)[O-])cc1	43	24*	-3	91	-7
FC(F)Sc1nc2ccccc2[nH]1	13	109	nt	116	7
O=C(CN1C(=O)COc2ccccc21)c1cccc(Cl)c1	2	97	7	100	7
O=C(O)c1ccc2c3c(cccc13)C(=O)N(c1ccccc1)C2=O	-5	97	-3	96	-23
CCCC1=NN2C(=N)/C(=C\c3ccc(SCc4ccco4)o3)C(=O)N=C2S1	-7	86	32*	84	nt
SMILES	MEKK2 mut-MEK5	MEKK2wt PB1 HTS	Arbovirus anti	MEKK3 PB1 HTS	Pf gamet viab
COc1ccc(CN2CCOCCOCCOCCOCC2)cc1	19	-3.0*	nt	94	12
O=C(CSc1nc2c(c(=O)n1-c1ccc(Cl)cc1)SCC2)NCc1ccco1	nt	nt	9	nt	-24
COC(=O)c1ccccc1NC(=O)C1CCN(C(=O)c2cc(OC)c(OC)c(OC)c2)CC1	-3	98	124*	95	nt
COc1ccc(N2CCN(C(=O)Cn3cnc4c(cnn4-c4ccccc4)c3=O)CC2)cc1	-2	94	1	92	7
COc1cccc(Sc2ccccc2/C=N/NC(N)=O)c1	-1	92	-18	95	-15
O=C(O)c1ccccc1Sc1c([N+](=O)[O-])cc(C(F)(F)F)cc1[N+](=O)[O-]	-3	97	31*	99	-7
COc1ccc(C2=CC(c3ccc(C)cc3)n3nnnc3N2)cc1 (centres undefined)	-2	96	38*	100	nt
CCN(CC)c1ccc(/C=C/C(=O)C2C(=O)C=C(C)OC2=O)cc1 (centres undefined)	61*	72	1	108	-7
Cc1oc(-c2ccccc2)cc1C(=O)Nc1ccccc1	11	111	1	113	nt
S=C(Nc1ccc(Cl)cc1)c1nc2ccccc2[nH]1	0	110	-16	128*	21
CCC(C)NC(=O)CO/N=C/c1ccccc1OC(F)F (centres undefined)	-1	98	1	97	-3
O=[N+]([O-])c1ccccc1Oc1ccc(C(F)(F)F)cn1	4	105	1	106	-1
O=C1CCN(Cc2ccccc2)N1	-6	93	nt	91	nt
CC(=O)Nc1nc(C)c(CCCOc2ccc([N+](=O)[O-])cc2)c(=O)[nH]1	4	93	nt	97	nt
Fc1ccccc1CNc1nc(-c2cccnc2)nc2ccccc12	31*	21*[inhibitor]	nt	104	nt
C/C(=N/NC(=O)c1nnn(-c2nonc2N)c1COc1ccccc1)c1ccc(O)cc1	-2	92	nt	95	nt
CCCC(=O)Nc1sc2c(c1C(=O)OCC)CC(C)(C)OC2	-8	83	-11	87	-3
CC(=O)NS(=O)(=O)c1ccc2c(c1)C(=O)c1cc(S(=O)(=O)NC(C)=O)ccc1-2	-3	-8.0*	nt	98	-10
N#C/C(=C\c1sc(N2CCOCC2)nc1-c1ccccc1)C(=O)Nc1cccc2ccccc12	5	92	-33	135*	nt
O=c1c2ccccc2cnn1-c1nc2ccccc2[nH]1	-4	101	-20	100	47*
CN1C(=O)/C(=C/c2ccc(OCc3ccccc3F)cc2)NC1=S	0	100	nt	102	nt
OC(c1ccccc1)C1CN(Cc2ccccc2)CCC1(O)c1ccccc1 (centres undefined)	4	103	33*	101	13
O=C(/C=C1\NC2(CCCC2)Cc2ccccc21)C(=O)N/N=C/c1ccccc1O	0	102	-29	174*	18
Cc1cnc(C)c(N(C)NC(=S)Nc2ccccc2)n1	5	105	5	106	-10
COc1cccc(-c2nc(C(=O)NCCCN3CCOCC3)cc3c2[nH]c2ccccc23)c1	9	127	nt	103	nt
C#CCOCCOCCOCCNc1nc(N2CCN(C(=O)[C@H]([C@@H](C)CC)n3cc([C@@H](N)CO)nn3)CC2)nc(N2CCN(C(=O)[C@H]([C@@H](C)CC)n3cc([C@@H](N)CO)nn3)CC2)n1	1	75	nt	85	nt
CCOc1ccc2nc(NC(=O)C3=NN(c4ccccc4)C(=O)CC3)sc2c1	nt	nt	52*	nt	3
Cc1ccc(C(=O)c2oc3ccc(Cl)cc3c2NC(=O)CN2CCN(C)CC2)cc1	14	160*	nt	109	nt
COc1ccccc1C(=O)NCC1CCN(c2ccc(S(=O)(=O)N3CCOCC3)cc2)CC1	2	97	45*	98	nt
